In PubChem BioAssay:

tested on: Human papillomavirus type 1a protein E7 (residues 44-93); assay: HPV1a E7 fragment binders on microarrays, primary screen, biochemical, small-molecule microarray, residues 44-93, 635 nm fluorescence (AID 1108); conditions: small-molecule microarray binding, fluorescence 635 nm; higher = more signal;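 note: E7 fragment applied at 1 µg/mL in TBST for 1 h at 4 C; score combines spot fluorescence with its signal to noise ratio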

Structure (SMILES) | composite z-score
COCCOC(=O)N1C(=O)[C@@]2(c3cc(C#CC4(O)CCCCCC4)ccc31)[C@H](C(=O)N1CCc3cc(OC)c(OC)cc3C1)[C@H]1C(=O)O[C@H](c3ccccc3)[C@H](c3ccccc3)N1[C@@H]2c1ccccc1OCCO | 1.04
COc1ccc(C#Cc2ccc3c(c2)[C@]2(C(=O)N3)[C@H](C(=O)O)[C@H]3C(=O)O[C@H](c4ccccc4)[C@H](c4ccccc4)N3[C@@H]2c2ccc(OCCO)cc2)cc1 | 0.873
COc1ccc(C#Cc2ccc3c(c2)[C@]2(C(=O)N3)[C@H](c3ccc(OCCO)cc3)N3[C@H](c4ccccc4)[C@H](c4ccccc4)OC(=O)[C@H]3[C@@H]2C(=O)N2CCN(c3ncccn3)CC2)cc1 | 1.25
[N-]=[N+]=NCc1ccccc1[C@H]1OC(c2ccc(OCCCO)cc2)=N[C@@]1(Cc1ccccc1N=[N+]=[N-])C(=O)N1CCCCC1 | 1.46
CCCC=C(CCC)[C@@H](NS(=O)(=O)c1ccccc1)c1ccc(C(F)(F)F)cc1 | 1.37
COc1cc2c(cc1OC)CN(C(=O)[C@@H]1[C@H]3C(=O)O[C@H](c4ccccc4)[C@H](c4ccccc4)N3[C@H](c3ccc(O)cc3)[C@@]13C(=O)Nc1ccc(C#CCNC(N)=O)cc13)CC2 | 0.762
COc1ccc([Si](C)(C)[C@@H]2[C@@H](CCO)O[C@]3(C(=O)N(Cc4cccc(N5C(=O)COc6ccccc65)c4)c4ccccc43)[C@H]2C)cc1 | 0.467
C=CC[C@@]1(C(=O)NCCN2CCOCC2)N=C(c2ccc(OCCCO)cc2)O[C@@H]1c1ccccc1 | 1.46
O=C1c2ccccc2[C@](Cc2ccccc2I)(C(=O)NCC(F)(F)F)[C@H](c2ccc(CO)cc2)N1Cc1ccccc1 | 1.42
COc1ccc(C(=O)Nc2ccc3c(c2)[C@]2(O[C@@H](CCO)[C@H]([Si](C)(C)c4ccc(OC)cc4)[C@H]2C)C(=O)N3Cc2ccccc2)cc1 | 0.958
COC(=O)[C@@]1(Cc2ccc(OC)cc2)[C@H]2c3cc(C(=O)N(C)C)n(CCF)c3C[C@H]2CN1C(=O)c1ccccc1 | 0.528
COC(=O)c1c(CC[C@@H](CO)NC(=O)N[C@@H](C)Cn2cc(C3(O)CCCC3)nn2)oc(C(C)=O)c1C(=O)OC | 0.467
CC1=C2[C@@H](CCc3ccccc3)OB(O)C[C@@H]2[C@@H]2C(=O)C=CC(=O)[C@@H]2C1 | 0.808
CCCNC(=O)[C@@]1(Sc2ccc(C)cc2)CC(=O)N(Cc2ccccc2)[C@@H]1c1ccc(CO)cc1I | 1.17
CC(C)C(CO)N1C(=O)[C@@H]2[C@H]3C(=O)OCC=C[C@H]3OC23C=CCN(Cn2nnc4ccccc42)C(=O)[C@@H]13 (some centres undefined) | -0.484
O=[N+]([O-])c1ccc(C[n+]2ccc(-c3ccc(CO)cc3)cc2)o1 | 0.418
COc1cc(C(O)C2C=CC3C(=O)N(C)C(=O)C3N2NC(=O)OC(C)(C)C)cc(OC)c1OC (centres undefined) | 0.968
COc1ccc([Si](C)(C)[C@@H]2[C@@H](CC(=O)N(CCO)Cc3ccccc3)O[C@]3(C(=O)N(C)c4c(Br)cc(C)cc43)[C@H]2C)cc1 | 1.26
COC(=O)[C@@]1(Cc2ccccc2)[C@H]2c3cc(C(=O)N(C)C)n(Cc4ccccn4)c3C[C@H]2CN1C(=O)c1ccccc1 | -0.271
O=C1NC(=O)C2C1C=CC(C(O)CCc1ccccc1)N2Nc1ccccn1 (centres undefined) | -0.574
CCOC(=O)C1=CCC(c2cccc(Cl)c2)O1 (centres undefined) | 0.377
C=C(COC)C(=O)CC[C@H](OC(=O)c1ccccc1-c1ccccc1C(=O)O)c1ccc(CO)o1 | 0.544
N#Cc1ccc(NN2C(C(O)c3ccco3)C=CC3C(=O)N(c4ccccc4)C(=O)C32)cc1 (centres undefined) | -0.345
COC(=O)C(CC#Cc1ccc2c(c1)[C@]1(C(=O)N2)[C@H](C(=O)N2CCc3cc(OC)c(OC)cc3C2)[C@H]2C(=O)O[C@H](c3ccccc3)[C@H](c3ccccc3)N2[C@@H]1c1ccc(OCCO)cc1)C(=O)OC | 1.41

tested on: not listed separately; assay: modulators of HCV replicon luciferase signal, primary screen, HCV replication inhibitor project, Huh7 cells, luciferase reporter (AID 1109); conditions: 48 h, higher = more signal;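 note: huh7 hepatoma cells harbouring a luciferase neomycin HCV replicon reporter; luciferase luminescence as measure of HCV replicon replication; test concentration not given here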

Structure (SMILES) | z-score
CCCCC(CC)C(O)C1C=CC2C(=O)NC(=O)C2N1Nc1ccccn1 (centres undefined) | -0.201
CC(C)C[C@@H]1NC(=O)[C@@H]2C[C@H](C(=O)NCCCC[N+](C)(C)C)[C@H](c3cccc(OCCO)c3)N2C1=O | -0.604
COCCOC(=O)N1C(=O)[C@@]2(c3ccccc31)[C@H](c1ccccc1OCCO)N1[C@H](c3ccccc3)[C@H](c3ccccc3)OC(=O)[C@H]1[C@@H]2C(=O)N1CCc2cc(OC)c(OC)cc2C1 | -2.37
CN1C(=O)C2C=CC(C(O)COCc3ccccc3)N(Nc3ccccc3)C2C1=O (centres undefined) | 0.74
[N-]=[N+]=NCc1ccccc1[C@H]1OC(c2ccc(OCCCO)cc2)=N[C@@]1(Cc1ccccc1N=[N+]=[N-])C(=O)NCCN1CCOCC1 | -2.34
C[N+](C)(C)CCCCNC(=O)[C@H]1C[C@H]2C(=O)NCC(=O)N2[C@H]1c1ccc(O)cc1 | -0.463
Cc1ccc(F)cc1S(=O)(=O)N[C@@H]1CCN(C(=O)c2ccc(OC(C)C)cc2)C1 | -0.0287
COCCOC(=O)N1C(=O)[C@@]2(c3ccccc31)[C@H](c1ccc(OCCO)cc1)N1[C@H](c3ccccc3)[C@H](c3ccccc3)OC(=O)[C@H]1[C@@H]2C(=O)NC[C@H](O)c1ccccc1 | -1.95
CCCCC=C[C@@H](NC(=O)CCc1ccccc1)c1ccccc1 | -2.6
COc1ccc([Si](C)(C)[C@@H]2[C@@H](CCO)O[C@]3(C(=O)N(Cc4ccc(N5C(=O)c6ccccc6Oc6ccccc65)cc4)c4ccccc43)[C@H]2C)cc1 | -4.95
CC[C@@H]1[C@@H]2C3C(=O)N(CC)C(=O)C3CC(=O)[C@@H]2[C@H](c2ccc(C)cc2)N1S(=O)(=O)c1ccc(C)cc1 (some centres undefined) | -1.64
COCCOC(=O)N1C(=O)[C@@]2(c3cc(C#CC4(O)CCCCCC4)ccc31)[C@H](C(=O)N1CCc3cc(OC)c(OC)cc3C1)[C@H]1C(=O)O[C@H](c3ccccc3)[C@H](c3ccccc3)N1[C@@H]2c1ccccc1OCCO | -2.18
COc1ccc(C#Cc2ccc3c(c2)[C@]2(C(=O)N3)[C@H](C(=O)O)[C@H]3C(=O)O[C@H](c4ccccc4)[C@H](c4ccccc4)N3[C@@H]2c2ccc(OCCO)cc2)cc1 | -1.92
COc1ccc(C#Cc2ccc3c(c2)[C@]2(C(=O)N3)[C@H](c3ccc(OCCO)cc3)N3[C@H](c4ccccc4)[C@H](c4ccccc4)OC(=O)[C@H]3[C@@H]2C(=O)N2CCN(c3ncccn3)CC2)cc1 | -1.18
[N-]=[N+]=NCc1ccccc1[C@H]1OC(c2ccc(OCCCO)cc2)=N[C@@]1(Cc1ccccc1N=[N+]=[N-])C(=O)N1CCCCC1 | -2.19
CCCC=C(CCC)[C@@H](NS(=O)(=O)c1ccccc1)c1ccc(C(F)(F)F)cc1 | -2.28
COc1cc2c(cc1OC)CN(C(=O)[C@@H]1[C@H]3C(=O)O[C@H](c4ccccc4)[C@H](c4ccccc4)N3[C@H](c3ccc(O)cc3)[C@@]13C(=O)Nc1ccc(C#CCNC(N)=O)cc13)CC2 | -0.126
COc1ccc([Si](C)(C)[C@@H]2[C@@H](CCO)O[C@]3(C(=O)N(Cc4cccc(N5C(=O)COc6ccccc65)c4)c4ccccc43)[C@H]2C)cc1 | -4.83

Structure (SMILES) | z-score
C=CC[C@@]1(C(=O)NCCN2CCOCC2)N=C(c2ccc(OCCCO)cc2)O[C@@H]1c1ccccc1 | -1.34
O=C1c2ccccc2[C@](Cc2ccccc2I)(C(=O)NCC(F)(F)F)[C@H](c2ccc(CO)cc2)N1Cc1ccccc1 | -0.673
COc1ccc(C(=O)Nc2ccc3c(c2)[C@]2(O[C@@H](CCO)[C@H]([Si](C)(C)c4ccc(OC)cc4)[C@H]2C)C(=O)N3Cc2ccccc2)cc1 | -5.23
COC(=O)[C@@]1(Cc2ccc(OC)cc2)[C@H]2c3cc(C(=O)N(C)C)n(CCF)c3C[C@H]2CN1C(=O)c1ccccc1 | -1.83
COC(=O)c1c(CC[C@@H](CO)NC(=O)N[C@@H](C)Cn2cc(C3(O)CCCC3)nn2)oc(C(C)=O)c1C(=O)OC | 0.884
CC1=C2[C@@H](CCc3ccccc3)OB(O)C[C@@H]2[C@@H]2C(=O)C=CC(=O)[C@@H]2C1 | -2.13
CCCNC(=O)[C@@]1(Sc2ccc(C)cc2)CC(=O)N(Cc2ccccc2)[C@@H]1c1ccc(CO)cc1I | -2.64
CC(C)C(CO)N1C(=O)[C@@H]2[C@H]3C(=O)OCC=C[C@H]3OC23C=CCN(Cn2nnc4ccccc42)C(=O)[C@@H]13 (some centres undefined) | -0.634
O=[N+]([O-])c1ccc(C[n+]2ccc(-c3ccc(CO)cc3)cc2)o1 | 0.007
COc1cc(C(O)C2C=CC3C(=O)N(C)C(=O)C3N2NC(=O)OC(C)(C)C)cc(OC)c1OC (centres undefined) | -0.639
COc1ccc([Si](C)(C)[C@@H]2[C@@H](CC(=O)N(CCO)Cc3ccccc3)O[C@]3(C(=O)N(C)c4c(Br)cc(C)cc43)[C@H]2C)cc1 | -4.3
COC(=O)[C@@]1(Cc2ccccc2)[C@H]2c3cc(C(=O)N(C)C)n(Cc4ccccn4)c3C[C@H]2CN1C(=O)c1ccccc1 | -0.903
O=C1NC(=O)C2C1C=CC(C(O)CCc1ccccc1)N2Nc1ccccn1 (centres undefined) | 0.204
CCOC(=O)C1=CCC(c2cccc(Cl)c2)O1 (centres undefined) | -1.74
C=C(COC)C(=O)CC[C@H](OC(=O)c1ccccc1-c1ccccc1C(=O)O)c1ccc(CO)o1 | -0.115
N#Cc1ccc(NN2C(C(O)c3ccco3)C=CC3C(=O)N(c4ccccc4)C(=O)C32)cc1 (centres undefined) | -0.36
COC(=O)C(CC#Cc1ccc2c(c1)[C@]1(C(=O)N2)[C@H](C(=O)N2CCc3cc(OC)c(OC)cc3C2)[C@H]2C(=O)O[C@H](c3ccccc3)[C@H](c3ccccc3)N2[C@@H]1c1ccc(OCCO)cc1)C(=O)OC | -1.21
